Assay [1] has as its target T1, CDK9/cyclin T1 (Homo sapiens) (UniProt O60563+P50750). The following applies: at 1 µM.
In assay [2] the target is T1, CDK9/cyclin T1 (Homo sapiens). The following applies: at 10 µM.
Assay [3] addresses T2, Serine/threonine-protein kinase Chk1 (Homo sapiens) (UniProt O14757).
T2 sequence (whole entry): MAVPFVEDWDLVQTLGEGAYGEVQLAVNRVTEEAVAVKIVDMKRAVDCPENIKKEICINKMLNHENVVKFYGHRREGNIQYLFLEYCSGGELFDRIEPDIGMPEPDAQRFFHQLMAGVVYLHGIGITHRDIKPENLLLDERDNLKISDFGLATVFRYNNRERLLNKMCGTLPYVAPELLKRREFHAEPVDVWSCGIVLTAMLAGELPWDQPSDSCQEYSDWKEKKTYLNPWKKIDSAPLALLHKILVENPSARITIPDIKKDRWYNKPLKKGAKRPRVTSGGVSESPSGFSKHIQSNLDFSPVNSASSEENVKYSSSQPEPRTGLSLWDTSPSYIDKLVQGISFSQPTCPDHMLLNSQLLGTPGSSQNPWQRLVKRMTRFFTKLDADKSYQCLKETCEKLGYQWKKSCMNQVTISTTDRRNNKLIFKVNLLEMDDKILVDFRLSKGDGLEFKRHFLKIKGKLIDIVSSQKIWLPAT
The following applies: at 1 µM.

For assay [4], the target named is Serine/threonine-protein kinase Chk2 (Homo sapiens) (UniProt O96017). The following applies: at 1 µM.
For assay [5] the target is unchanged. The following applies: at 10 µM.
Assay [6] has as its target Casein kinase I isoform gamma-1 (Homo sapiens) (UniProt Q9HCP0). The following applies: at 1 µM.
For assay [7] the target is unchanged. The following applies: at 10 µM.
The target of assay [8] is Casein kinase I isoform delta (Homo sapiens) (UniProt P48730). The following applies: at 1 µM.
Assay [9] shares this target. The following applies: at 10 µM.
For assay [10], the target named is T3, Casein kinase II (Homo sapiens) (UniProt P67870+P68400+P19784). The following applies: at 1 µM.
In assay [11] the target is T3, Casein kinase II (Homo sapiens). The following applies: at 10 µM.
Assay [12] addresses Casein kinase II subunit alpha' (Homo sapiens) (UniProt P19784). The following applies: at 10 µM.
The target in assay [13] is Dual specificity protein kinase CLK3 (Homo sapiens) (UniProt P49761). The following applies: at 1 µM.
For assay [14] the target is unchanged. The following applies: at 10 µM.
The target in assay [15] is Tyrosine-protein kinase CSK (Homo sapiens) (UniProt P41240). The following applies: at 1 µM.
Assay [16] shares this target. The following applies: at 10 µM.
Assay [17] concerns the target Dual specificity protein kinase CLK2 (Homo sapiens) (UniProt P49760). The following applies: at 1 µM.
The target is the same in assay [18]. The following applies: at 10 µM.
The target of assay [19] is T2, Serine/threonine-protein kinase Chk1 (Homo sapiens). The following applies: at 10 µM.
Assay [20] addresses Casein kinase II subunit alpha' (Homo sapiens) (UniProt P19784). The following applies: at 1 µM.

Dual specificity protein kinase CLK2 (Homo sapiens), sequence (P49760 whole entry, looked up): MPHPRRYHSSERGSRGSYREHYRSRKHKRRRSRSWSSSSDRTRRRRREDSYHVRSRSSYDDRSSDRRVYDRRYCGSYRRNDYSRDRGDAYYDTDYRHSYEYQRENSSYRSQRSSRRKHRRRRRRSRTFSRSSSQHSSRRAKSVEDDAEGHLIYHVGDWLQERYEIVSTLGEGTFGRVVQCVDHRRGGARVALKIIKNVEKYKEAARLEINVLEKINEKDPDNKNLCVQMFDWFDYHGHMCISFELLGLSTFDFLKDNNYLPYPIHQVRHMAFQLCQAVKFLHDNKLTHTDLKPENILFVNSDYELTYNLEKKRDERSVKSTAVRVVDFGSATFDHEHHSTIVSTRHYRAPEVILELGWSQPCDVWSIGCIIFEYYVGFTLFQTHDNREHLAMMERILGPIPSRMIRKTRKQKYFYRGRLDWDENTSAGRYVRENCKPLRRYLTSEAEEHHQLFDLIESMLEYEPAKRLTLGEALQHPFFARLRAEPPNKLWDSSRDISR
Dual specificity protein kinase CLK3 (Homo sapiens), sequence (P49761 whole entry, looked up): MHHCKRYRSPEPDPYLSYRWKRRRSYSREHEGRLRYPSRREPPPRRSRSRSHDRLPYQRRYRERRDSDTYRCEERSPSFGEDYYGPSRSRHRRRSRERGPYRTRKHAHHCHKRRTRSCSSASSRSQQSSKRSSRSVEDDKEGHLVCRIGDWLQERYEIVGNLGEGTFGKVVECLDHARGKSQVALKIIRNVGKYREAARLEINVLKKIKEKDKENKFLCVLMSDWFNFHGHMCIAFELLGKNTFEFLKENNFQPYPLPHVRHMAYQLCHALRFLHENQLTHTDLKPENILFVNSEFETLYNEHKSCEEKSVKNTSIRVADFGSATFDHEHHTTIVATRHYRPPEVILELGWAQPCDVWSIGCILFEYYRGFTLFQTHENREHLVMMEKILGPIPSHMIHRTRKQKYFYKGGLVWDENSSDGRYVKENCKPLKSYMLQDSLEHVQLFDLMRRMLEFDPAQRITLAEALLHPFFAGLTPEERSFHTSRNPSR
Serine/threonine-protein kinase Chk2 (Homo sapiens), sequence (O96017 whole entry): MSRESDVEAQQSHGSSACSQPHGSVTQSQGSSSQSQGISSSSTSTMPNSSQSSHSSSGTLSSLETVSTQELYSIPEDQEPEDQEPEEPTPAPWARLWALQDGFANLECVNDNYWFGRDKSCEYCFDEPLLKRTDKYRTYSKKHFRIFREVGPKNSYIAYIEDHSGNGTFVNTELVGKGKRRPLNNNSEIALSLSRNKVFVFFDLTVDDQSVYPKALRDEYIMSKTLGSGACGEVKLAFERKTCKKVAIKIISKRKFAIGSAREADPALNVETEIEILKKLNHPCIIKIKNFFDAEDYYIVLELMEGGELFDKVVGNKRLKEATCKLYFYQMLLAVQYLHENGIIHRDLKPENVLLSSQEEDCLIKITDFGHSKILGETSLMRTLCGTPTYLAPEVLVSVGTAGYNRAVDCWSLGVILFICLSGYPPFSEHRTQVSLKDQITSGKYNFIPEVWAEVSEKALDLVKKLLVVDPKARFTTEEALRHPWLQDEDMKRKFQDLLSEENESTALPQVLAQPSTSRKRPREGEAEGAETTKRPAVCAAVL
Casein kinase I isoform delta (Homo sapiens), sequence (P48730 whole entry, looked up, canonical isoform): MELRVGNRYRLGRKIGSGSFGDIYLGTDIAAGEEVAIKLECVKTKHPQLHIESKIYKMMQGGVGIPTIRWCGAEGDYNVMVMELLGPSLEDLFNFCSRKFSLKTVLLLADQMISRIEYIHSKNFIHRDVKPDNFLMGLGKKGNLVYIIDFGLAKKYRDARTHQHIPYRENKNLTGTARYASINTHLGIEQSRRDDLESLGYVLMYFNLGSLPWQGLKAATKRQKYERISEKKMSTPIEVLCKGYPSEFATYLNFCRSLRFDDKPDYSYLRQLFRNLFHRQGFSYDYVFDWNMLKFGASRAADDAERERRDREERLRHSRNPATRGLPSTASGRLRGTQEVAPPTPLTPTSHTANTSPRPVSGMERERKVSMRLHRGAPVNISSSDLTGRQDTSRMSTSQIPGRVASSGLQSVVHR
T3 sequence (P19784 whole entry, looked up): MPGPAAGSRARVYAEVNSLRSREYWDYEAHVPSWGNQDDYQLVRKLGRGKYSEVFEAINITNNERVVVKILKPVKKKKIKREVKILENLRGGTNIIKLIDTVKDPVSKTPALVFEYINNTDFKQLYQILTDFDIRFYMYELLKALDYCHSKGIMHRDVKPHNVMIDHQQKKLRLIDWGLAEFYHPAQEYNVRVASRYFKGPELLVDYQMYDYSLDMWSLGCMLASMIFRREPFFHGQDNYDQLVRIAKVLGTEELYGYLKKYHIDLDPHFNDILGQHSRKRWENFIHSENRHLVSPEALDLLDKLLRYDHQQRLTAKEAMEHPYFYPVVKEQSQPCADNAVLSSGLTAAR
T3 sequence (P67870 whole entry, looked up): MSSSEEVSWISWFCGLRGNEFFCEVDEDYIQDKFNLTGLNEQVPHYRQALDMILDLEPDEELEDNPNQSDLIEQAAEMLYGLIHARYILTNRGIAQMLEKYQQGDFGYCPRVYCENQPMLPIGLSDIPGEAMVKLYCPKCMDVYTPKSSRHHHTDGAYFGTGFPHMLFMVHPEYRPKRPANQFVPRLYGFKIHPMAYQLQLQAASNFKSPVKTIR
T3 sequence (P68400 whole entry, looked up): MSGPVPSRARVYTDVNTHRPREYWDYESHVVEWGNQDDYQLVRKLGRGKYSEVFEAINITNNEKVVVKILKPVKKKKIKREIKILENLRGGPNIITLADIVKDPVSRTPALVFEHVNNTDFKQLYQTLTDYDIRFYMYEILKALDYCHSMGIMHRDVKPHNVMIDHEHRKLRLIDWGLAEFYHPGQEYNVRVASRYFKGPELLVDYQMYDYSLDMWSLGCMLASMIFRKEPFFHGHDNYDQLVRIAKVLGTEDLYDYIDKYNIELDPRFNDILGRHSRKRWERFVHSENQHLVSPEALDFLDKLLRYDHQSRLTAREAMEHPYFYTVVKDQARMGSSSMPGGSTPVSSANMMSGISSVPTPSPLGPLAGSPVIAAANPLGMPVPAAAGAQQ
Casein kinase II subunit alpha' (Homo sapiens), sequence (P19784 whole entry, looked up): as the sequence (P19784 whole entry, looked up) above
Tyrosine-protein kinase CSK (Homo sapiens), sequence (P41240 2-450 limits assumed): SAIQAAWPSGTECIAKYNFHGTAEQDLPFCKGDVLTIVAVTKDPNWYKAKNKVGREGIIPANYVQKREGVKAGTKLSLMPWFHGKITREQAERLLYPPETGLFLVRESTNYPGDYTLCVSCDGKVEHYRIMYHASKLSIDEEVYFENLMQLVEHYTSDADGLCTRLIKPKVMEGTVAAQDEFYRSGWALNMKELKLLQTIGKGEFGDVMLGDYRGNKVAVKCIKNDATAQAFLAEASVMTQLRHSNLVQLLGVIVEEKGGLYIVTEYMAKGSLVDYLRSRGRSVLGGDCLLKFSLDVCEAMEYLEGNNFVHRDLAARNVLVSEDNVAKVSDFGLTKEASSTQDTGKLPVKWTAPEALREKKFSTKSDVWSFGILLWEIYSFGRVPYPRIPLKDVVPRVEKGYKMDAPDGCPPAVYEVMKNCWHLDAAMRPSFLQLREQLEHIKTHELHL
Casein kinase I isoform gamma-1 (Homo sapiens), sequence (Q9HCP0 whole entry, looked up, canonical isoform): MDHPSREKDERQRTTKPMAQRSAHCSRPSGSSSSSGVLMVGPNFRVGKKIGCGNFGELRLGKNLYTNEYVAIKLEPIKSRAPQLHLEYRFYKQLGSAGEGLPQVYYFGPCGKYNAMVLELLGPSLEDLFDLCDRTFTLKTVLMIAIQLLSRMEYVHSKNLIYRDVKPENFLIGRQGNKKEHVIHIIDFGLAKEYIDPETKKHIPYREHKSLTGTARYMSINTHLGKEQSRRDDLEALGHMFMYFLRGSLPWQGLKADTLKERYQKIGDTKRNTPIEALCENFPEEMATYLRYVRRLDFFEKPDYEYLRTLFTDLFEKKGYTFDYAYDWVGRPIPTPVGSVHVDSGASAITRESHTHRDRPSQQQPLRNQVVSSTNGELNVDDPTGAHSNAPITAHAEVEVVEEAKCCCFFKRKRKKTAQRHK

The term residual activity denotes the signal under treatment as a percentage of the control signal. For `COc1cc2nccc(Oc3ccc(NC(=S)NC(=O)c4ccccc4C)cc3)c2cc1OC`, the residual activity in [1] was 92%; in [2], 89%; in assay [3] it was 83%; in assay [4] it was 48%; in assay [5], 23%; in assay [6], 91%. Besides, the residual activity in [7] stood at 63%; in assay [8], 85%; in [9], 62%; in assay [10], 83%; in assay [11], 100%; in assay [12], 91%. For the same compound, the residual activity in assay [13] was found to be 66%; in assay [14], 46%; in assay [15], 96%; in [16], 69%.
As for `O=C(Nc1nc2ccccc2n1CCN1CCOCC1)c1cccc([N+](=O)[O-])c1`, the residual activity in assay [1] amounted to 41%; in [2] it was 58%; in [3], 85%; in assay [4], 79%; in assay [5], 67%; in [6], 58%. Also, the residual activity in assay [7] is 67%; in assay [8] it was 64%; in assay [9] it was 62%; in assay [10], 86%; in assay [17], 26%; in assay [18] it was 24%. Moreover, the residual activity in assay [13] was found to be 55%; in assay [14], 56%; in assay [15] it was 103%; in [16] it was 105%.
As to `N#C/C(=C1/Nc2ccccc2S1)c1ccnc(NCCc2cccnc2)n1`, the residual activity is 8% in assay [1]; 3% in assay [2]; 97% in assay [3]; 84% in assay [19]; 80% in [4]; 48% in assay [5]. The residual activity in assay [6] worked out at 77%; in assay [7] it was 29%; in assay [8], 52%; in [9], 8%; in [10] it was 58%; in assay [11], 15%. In addition, the residual activity came to 41% in [20]; 15% in assay [12]; 29% in assay [17]; 13% in [18]; 39% in [13]; 6% in assay [14].
`Nc1ncnc2c1c(-c1ccc(Oc3ccccc3)cc1)cn2C1CCCC1`: the residual activity in assay [1] was 99%; in assay [2] it was 96%; in [3] it was 83%; in [19], 113%; in [4], 79%; in assay [5] it was 24%. The residual activity in assay [6] was 88%; in assay [7], 73%; in assay [8], 56%; in assay [9] it was 8%; in assay [10], 79%; in assay [11] it was 105%. Besides, the residual activity is 118% in [20]; 86% in assay [12]; 112% in assay [17]; 88% in [18]; 82% in assay [13]; 6% in assay [14]. The residual activity in assay [15] was 0%; in assay [16], -1%.
Turning to `O=C1NC(=O)c2c1c1c3ccccc3[nH]c1n1cncc21`, the residual activity in assay [1] came out at 70%; in assay [2], 59%; in [3], 18%; in [19], 14%; in assay [4], 23%; in [5], 8%. For the same compound, the residual activity in assay [6] is 58%; in assay [7], 40%; in [8], 15%; in assay [9], 9%; in assay [10] it was 60%; in assay [11] it was 21%. Besides, the residual activity in [20] was found to be 81%; in assay [12] it was 21%; in assay [17], 51%; in assay [18], 46%; in assay [13], 70%; in [14] it was 53%. Moreover, the residual activity in assay [15] is 97%; in assay [16], 58%.
Turning to `CC(C)(C)n1nc(Cc2cccc3ccccc23)c2c(N)ncnc21`, the residual activity came to 101% in assay [1]; 65% in assay [2]; 86% in [3]; 102% in assay [19]; 96% in [4]; 48% in assay [5]. In addition, the residual activity amounted to 40% in assay [8]; 3% in [9]; 118% in assay [20]; 72% in assay [12]; 94% in [17]; 42% in [18]. In addition, the residual activity is 95% in assay [13], 32% in [14], 82% in [15] and 20% in assay [16].
Consider `O=c1cc(N2CCNCC2)oc2c(-c3ccccc3)cccc12`, for which the residual activity in assay [1] is 79%; in assay [2], 42%; in [3], 83%; in assay [19], 85%; in [4], 90%; in assay [5] it was 91%. Also, the residual activity in assay [6] amounted to 97%; in assay [7], 97%; in [8] it was 88%; in assay [9] it was 85%; in [10], 79%; in [11] it was 52%. The residual activity in assay [12] was found to be 90%; in assay [17] it was 90%; in assay [18], 93%; in assay [13], 81%; in assay [14], 100%.
As to `CCCCc1c(-c2ccc(O)cc2)[nH]c2nccnc12`, the residual activity in assay [1] is 7%; in assay [2], 7%; in assay [3] it was 91%; in assay [19], 100%; in assay [4] it was 31%; in [5] it was 10%. The residual activity in assay [6] turned out to be 75%; in assay [7], 61%; in assay [8], 81%; in assay [9], 52%; in [10], 99%; in assay [11], 92%. For the same compound, the residual activity in [12] was 87%; in assay [17] it was 64%; in [18] it was 47%; in [13], 83%; in assay [14] it was 52%.
Take `O=c1cc(N2CCOCC2)oc2c1ccc1ccccc12`: the residual activity was 95% in [1]; 70% in [2]; 90% in assay [3]; 93% in assay [19]; 111% in assay [4]; 93% in assay [5]. Further, the residual activity in assay [6] was 100%; in assay [7] it was 94%; in assay [8], 98%; in assay [9] it was 86%; in assay [10] it was 18%; in [11] it was -1%. Moreover, the residual activity in assay [20] stood at 56%; in assay [12] it was 5%; in assay [17], 98%; in assay [18] it was 45%; in [13], 91%; in [15] it was 103%.
Regarding `O=C1Nc2ccc(Cl)cc2/C1=C/c1cc(Cl)c(O)c(Cl)c1`, the residual activity in assay [1] was found to be 90%; in assay [2], 69%; in assay [3], 75%; in assay [19], 64%; in [4], 76%; in assay [5], 25%. The residual activity worked out at 89% in assay [6]; 75% in [7]; 77% in assay [8]; 35% in [9]; 41% in assay [10]; 4% in assay [11]. For the same compound, the residual activity in assay [20] worked out at 92%; in assay [12] it was 32%; in assay [17], 84%; in [18], 45%; in assay [13], 70%; in [14], 29%. For the same compound, the residual activity in assay [15] is 96%.
Take `O=S(=O)(NCCNC/C=C/c1ccc(Br)cc1)c1cccc2cnccc12`: the residual activity in assay [1] stood at 72%; in assay [2] it was 41%; in assay [3] it was 81%; in assay [19], 44%; in assay [4], 81%; in assay [5], 27%. Moreover, the residual activity in [18] came to 68%; in [13] it was 79%; in [15], 100%.
For the compound `O=C1NC(=O)C(c2cn(CCCn3ccnc3)c3ccccc23)=C1Nc1ccccc1`, the residual activity in assay [1] amounted to 14%; in assay [2] it was 3%; in assay [3], 75%; in assay [19] it was 37%; in assay [9] it was 75%; in assay [17] it was 8%. In addition, the residual activity is 2% in assay [18]; 55% in [13]; 36% in assay [14]; 107% in [15]; 78% in assay [16].

The record behind these values is ChEMBL document CHEMBL2218924, “A broad activity screen in support of a chemogenomic map for kinase signalling research and drug discovery” (Biochem J, 2013).
